Data: PubChem BioAssay
Activity calls are given as the source filed them.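 The calls were made as follows, unless noted: active = fluorescence ratio normalized to control raised more than 50% in primary screen plus both repeat runs; inactive = the rest.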

These compounds were tested on TRPC4 beta (transient receptor potential cation channel C4), mouse (assay: TRPC4 cation channel opening, retest – cell-based, Fluo4 calcium, HEK293 TRPC4beta/mu-opioid, duplicates, 10 µM, confirmation (AID 2426;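 as to activation: percent rise of integrated ratio over buffer wells lacking compound which define 0%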)). Settings: Fluo4 calcium fluorescence, at 10 µM; stronger effect = higher value.

Compound | outcome | activation
COc1ccc(-n2nc(C(=O)NCC(=O)NCCCN3CC(C)CC(C)C3)c3ccccc3c2=O)cc1Cl (stereo not given) | inactive | 
Cc1cc(OCC(=O)N(C(C)C)C(C)C)cc(C)c1Br | inactive | 
CCCCCCn1c(N2CCN(c3ccccc3)CC2)nc2c1c(=O)n(C)c(=O)n2C | inactive | 
CCC(=O)NC(C)C(c1cccs1)N1CCN(c2ccccc2)CC1 (stereo not given) | inactive | 
Cc1ccc(-c2nnc(N3CCC(C)CC3)c3ccccc23)cc1C | inactive | 
Cc1cc(C(C)(C)C)c(O)c(C)c1CC1=NCCN1 | inactive | 
Cc1sc2ncnc(NCC(c3ccccc3)N(C)C)c2c1C (stereo not given) |  | 245% (active)
O=C(NCc1ccccc1)C1=C[C@H](c2ccc(Br)cc2)C[C@H](OCc2ccc(CO)cc2)O1 | inactive | 
O=C(Nc1ccccc1)C1=C[C@H](C2CCCCC2)C[C@H](OCc2ccc(CO)cc2)O1 | inactive | 
Cc1ccc(S(=O)(=O)N2CCC(N3CCN(C)CC3)CC2)cc1Cl | inactive | 
Cc1cc(OCC(=O)NC2CCCCC2)ccc1Cl | inactive | 
O=[N+]([O-])c1ccc(/C=N/Nc2nc(N3CCCCC3)nc(N3CCCCC3)n2)o1 | inactive | 
Cc1cccc(/C=N/NC(=O)c2cccc(Cl)c2)n1 | inactive | 
S=C(NCCc1ccccn1)NC1CCCCC1 |  | 97% (active)
Cc1cccc(Cc2c(C)nc3c(C(=O)NCc4ccco4)cnn3c2C)c1 | inactive | 
Cc1ccc(Cn2c(=N)c(C(=O)NC3CCCC3)cc3c(=O)n4ccccc4nc32)cc1 |  | 206% (active)
COC(=O)[C@@]12CCCCN1[C@H](c1ccc(-c3cccc(Cl)c3)c(OC)c1)[C@H]1C(=O)N(C)C(=O)[C@H]12 | inactive | 
CC1=C(C(=O)NCc2ccccc2)C(c2cc(Br)cc(Br)c2OC(C)C)NC(=O)N1 (stereo not given) | inactive | 
CC1Cc2ccccc2N1C(=O)CSc1nc2c(c(=O)n(C)c(=O)n2C)n1Cc1ccc(F)cc1 (stereo not given) | inactive | 
CCN1CCN(c2ccc(S(=O)(=O)N3CCOCC3)cc2NC(=O)c2ccccc2OC(F)F)CC1 |  | 204% (active)

Compound | outcome | activation
O=C1C(Cl)=C(Nc2cccc(O)c2)C(=O)N1Cc1ccccc1 | inactive | 
O=C(NCc1ccccc1)C1=C[C@H](c2ccc(C(F)(F)F)cc2)C[C@H](OCc2ccc(CO)cc2)O1 | inactive | 
COc1ccc(C)c(NC(=O)NCCc2cnc[nH]2)c1 |  | 152% (active)
CN(C)CCNc1ccc(Cl)cc1[N+](=O)[O-] | inactive | 
CCn1c(O)c(N=NC(=O)c2cccc(S(=O)(=O)N3CCCCC3)c2)c2ccccc21 | inactive | 
Cc1onc(-c2ccccc2)c1C(=O)NNC(=S)NC(=O)c1ccc2c(c1)OCO2 |  | 55% (active)
COc1ccc(Cl)cc1C(=O)NCCN(C)C | inactive | 
O=C1NCN(c2ccccc2)C12CCN(CCCC(c1ccc(F)cc1)c1ccc(F)cc1)CC2 | inactive | 
Cc1ccc(/C=N/NC(=O)NC2CCCCC2)o1 | inactive | 
O=C(Nc1cccc(Cl)c1)c1cnn2cccnc12 | inactive | 
COc1c(C)cc(C(=O)C2CCCN(Cc3cccc4nccnc34)C2)cc1C (stereo not given) |  | 108% (active)
O=C(c1cccc([N+](=O)[O-])c1)N1CCCC(C(=O)N2CCCCCC2)C1 (stereo not given) | inactive | 
CCOc1ccc(-n2c(SCC(=O)O)nc3sc4c(c3c2=O)CCCC4)cc1 | inactive | 
Cc1cc(-c2ccc(C)c(S(=O)(=O)N3CCN(C(=O)c4ccco4)CC3)c2)on1 | inactive | 
O=C(NC1CCN(Cc2ccccc2)CC1)C12CC3CC(CC(C3)C1)C2 |  | 166% (active)
Cc1cccc(/C=N/NC(=O)c2cc(Br)ccc2O)n1 | inactive | 
C1CCN(c2nc(N3CCCC3)nc(N3CCNCC3)n2)C1 | inactive | 
CNc1nc(N2CCc3ccccc32)ncc1F | inactive | 
Cc1cccc(Cn2c(N3CCN(c4ccccc4)CC3)nc3c2c(=O)n(C)c(=O)n3C)c1 | inactive | 
O=C(Nc1cccc(Cl)c1)N1CCN(C/C=C/c2ccccc2)CC1 | inactive | 

These compounds were tested on transient receptor potential cation channel C4 beta (TRPC4), mouse (assay: TRPC4 cation channel opening, second retest – cell-based, second round, Fluo4, HEK293 TRPC4beta/mu-opioid, 1 µM, confirmation (AID 2461;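 active = primary screen active and over 50% activation in each of two duplicate runs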;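 as to activation: 0% = wells without test compound as baseline of integrated fluorescence ratio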)). Settings: Fluo4 calcium fluorescence, at 1 µM; stronger effect = higher value.

Compound | outcome | activation
COc1ccc(-n2nc(C(=O)NCC(=O)NCCCN3CC(C)CC(C)C3)c3ccccc3c2=O)cc1Cl (stereo not given) | inactive | 
Cc1cc(OCC(=O)N(C(C)C)C(C)C)cc(C)c1Br | inactive | 
CCCCCCn1c(N2CCN(c3ccccc3)CC2)nc2c1c(=O)n(C)c(=O)n2C | inactive | 
CCC(=O)NC(C)C(c1cccs1)N1CCN(c2ccccc2)CC1 (stereo not given) | inactive | 
Cc1ccc(-c2nnc(N3CCC(C)CC3)c3ccccc23)cc1C | inactive | 
Cc1cc(C(C)(C)C)c(O)c(C)c1CC1=NCCN1 | inactive | 
Cc1sc2ncnc(NCC(c3ccccc3)N(C)C)c2c1C (stereo not given) |  | 120% (active)
O=C(NCc1ccccc1)C1=C[C@H](c2ccc(Br)cc2)C[C@H](OCc2ccc(CO)cc2)O1 | inactive | 
O=C(Nc1ccccc1)C1=C[C@H](C2CCCCC2)C[C@H](OCc2ccc(CO)cc2)O1 | inactive | 
Cc1ccc(S(=O)(=O)N2CCC(N3CCN(C)CC3)CC2)cc1Cl | inactive | 
Cc1cc(OCC(=O)NC2CCCCC2)ccc1Cl | inactive | 
O=[N+]([O-])c1ccc(/C=N/Nc2nc(N3CCCCC3)nc(N3CCCCC3)n2)o1 | inactive | 
Cc1cccc(/C=N/NC(=O)c2cccc(Cl)c2)n1 | inactive | 
S=C(NCCc1ccccn1)NC1CCCCC1 | inactive | 
Cc1cccc(Cc2c(C)nc3c(C(=O)NCc4ccco4)cnn3c2C)c1 | inactive | 
Cc1ccc(Cn2c(=N)c(C(=O)NC3CCCC3)cc3c(=O)n4ccccc4nc32)cc1 | inactive | 
COC(=O)[C@@]12CCCCN1[C@H](c1ccc(-c3cccc(Cl)c3)c(OC)c1)[C@H]1C(=O)N(C)C(=O)[C@H]12 | inactive | 
CC1=C(C(=O)NCc2ccccc2)C(c2cc(Br)cc(Br)c2OC(C)C)NC(=O)N1 (stereo not given) | inactive | 
CC1Cc2ccccc2N1C(=O)CSc1nc2c(c(=O)n(C)c(=O)n2C)n1Cc1ccc(F)cc1 (stereo not given) | inactive | 
CCN1CCN(c2ccc(S(=O)(=O)N3CCOCC3)cc2NC(=O)c2ccccc2OC(F)F)CC1 |  | 136% (active)

Compound | outcome | activation
O=C1C(Cl)=C(Nc2cccc(O)c2)C(=O)N1Cc1ccccc1 | inactive | 
O=C(NCc1ccccc1)C1=C[C@H](c2ccc(C(F)(F)F)cc2)C[C@H](OCc2ccc(CO)cc2)O1 | inactive | 
COc1ccc(C)c(NC(=O)NCCc2cnc[nH]2)c1 | inactive | 
CN(C)CCNc1ccc(Cl)cc1[N+](=O)[O-] | inactive | 
CCn1c(O)c(N=NC(=O)c2cccc(S(=O)(=O)N3CCCCC3)c2)c2ccccc21 | inactive | 
Cc1onc(-c2ccccc2)c1C(=O)NNC(=S)NC(=O)c1ccc2c(c1)OCO2 | inactive | 
COc1ccc(Cl)cc1C(=O)NCCN(C)C | inactive | 
O=C1NCN(c2ccccc2)C12CCN(CCCC(c1ccc(F)cc1)c1ccc(F)cc1)CC2 | inactive | 
Cc1ccc(/C=N/NC(=O)NC2CCCCC2)o1 | inactive | 
O=C(Nc1cccc(Cl)c1)c1cnn2cccnc12 | inactive | 
COc1c(C)cc(C(=O)C2CCCN(Cc3cccc4nccnc34)C2)cc1C (stereo not given) | inactive | 
O=C(c1cccc([N+](=O)[O-])c1)N1CCCC(C(=O)N2CCCCCC2)C1 (stereo not given) | inactive | 
CCOc1ccc(-n2c(SCC(=O)O)nc3sc4c(c3c2=O)CCCC4)cc1 | inactive | 
Cc1cc(-c2ccc(C)c(S(=O)(=O)N3CCN(C(=O)c4ccco4)CC3)c2)on1 | inactive | 
O=C(NC1CCN(Cc2ccccc2)CC1)C12CC3CC(CC(C3)C1)C2 | inactive | 
Cc1cccc(/C=N/NC(=O)c2cc(Br)ccc2O)n1 | inactive | 
C1CCN(c2nc(N3CCCC3)nc(N3CCNCC3)n2)C1 | inactive | 
CNc1nc(N2CCc3ccccc32)ncc1F | inactive | 
Cc1cccc(Cn2c(N3CCN(c4ccccc4)CC3)nc3c2c(=O)n(C)c(=O)n3C)c1 | inactive | 
O=C(Nc1cccc(Cl)c1)N1CCN(C/C=C/c2ccccc2)CC1 | inactive | 
